From PubChem BioAssay AID504941 (Broad Institute, 2011) come the findings set out here.

The whole screen tested about 1,200 compounds, of which about 170 (14%) were called active. No rule for the calls is given here. These entries were drawn from the full list. Entries that show only a call come without a potency. Potency and affinity values are given separately.

This assay in a line: E. coli Tat export inhibitors, dose response, cherry-pick, set 2, plate reader (AID 504941). The following applies: E. coli Tat transport reporter; series mostly up to 38 µM.
As for `Oc1ccc(/C=N/Nc2ccccc2)cc1`, the compound was classed as inactive.
In the case of `CC(C)c1nnc(NC(=O)CCS(=O)(=O)Cc2ccccc2)s1`, the compound was classed as inactive.
As for `CC(=O)NS(=O)(=O)c1ccc(NC(=O)c2cc(-c3cccs3)nc3ccccc23)cc1`, the entry is “inactive”.
For `O=C(Cn1ccc(C(F)(F)F)n1)Nc1ccc(S(=O)(=O)NCc2ccco2)cc1`, the compound was classed as inactive.
On to `CCC(C)n1nccc1NC(=O)C(C)Cl` (stereo unspecified), for which the outcome was inactive.
Consider `O=C(Nc1cccc(-c2nc3cccnc3s2)c1)C1c2ccccc2Oc2ccccc21`, for which the result was inactive.
On to `Nc1cc(OC(=O)c2ccc(F)cc2)nn1S(=O)(=O)c1ccc(F)cc1`, for which the outcome was inactive.
As for `CC(C)(C)n1nnnc1C(c1cc2cc3c(cc2[nH]c1=O)OCCO3)N1CCSCC1` (stereo unspecified), the entry is “inactive”; as for `Cc1cc(C(C#N)c2ccccc2F)n2ncnc2n1` (stereo unspecified), “inactive”; as for `C=CCc1c(C)nc(C)nc1N/N=C/c1ccc(N(C)C)cc1`, “inactive”.
As for `COc1ccc(S(=O)(=O)N(C)c2ccc(C(=O)N3CCOCC3)cc2)cc1`, the entry is “inactive”; as for `CCCCOc1ccc(C2CC(=O)N(C)C2=O)cc1` (stereo unspecified), “inactive”; as for `CC[C@H]1OC(=O)[C@H](C)[C@@H](O[C@H]2C[C@@](C)(OC)[C@@H](O)[C@H](C)O2)[C@H](C)[C@@H](O[C@@H]2O[C@H](C)C[C@H](N(C)C)[C@H]2O)[C@](C)(OC)C[C@@H](C)C(=O)[C@H](C)[C@@H](O)[C@]1(C)O`, “inactive”.
As for `NC(=O)c1ccccc1NC(=O)COc1ccc2c(c1)OCO2`, the entry is “inactive”; as for `CCCN(Cc1ccccc1)C(=S)Nc1ccc(SC(F)F)cc1`, “inactive”; as for `c1ccc2c(OCCCN3CCCCCC3)cccc2c1`, “inactive”.
For `CC(C)(C)OC(=O)N[C@@H](Cc1ccccc1)[C@H](O)c1ccco1`, the call was inactive.
Take `C[C@H](NC(=O)c1nc[nH]c1C(=O)NCc1ccc(CNC(=O)OC(C)(C)C)cc1)c1ccccc1`: the call was inactive.
Under `Cc1ccccc1-c1nc(CN2CCC(C(=O)O)CC2)c(C)o1` stands “inactive”; under `CC(O/N=C/c1ccc(OC(F)F)cc1)C(=O)Nc1cccc(S(=O)(=O)N2CCOCC2)c1` (stereo unspecified), “inactive”.
As for `Fc1ccc(-n2c(-c3ccc4ccccc4n3)n[nH]c2=S)cc1Cl`, the entry is “inactive”; as for `Nc1nc(CN2CCCCC2)cs1`, “inactive”; as for `CCCn1c2c(c(=N)c3c1CCC3)CCCC2`, “inactive”.
Regarding `COc1ccc(C2OC(=O)CC2C(=O)NCc2ccc(F)cc2)cc1OC` (stereo unspecified), the compound was called inactive.
`Cc1ccc2oc3c(c(=O)c2c1)C(c1cccs1)N(CCCN(C)C)C3=O` (stereo unspecified): the result was inactive.
Consider `CC(=O)N1CCN(c2cc3c(cc2F)c(=O)c(C(=O)O)cn3C2CC2)CC1`, for which the call was inactive.
As for `CC(C)C[C@@H](CN1CCC[C@@H]1CN1C(=O)C(=O)NC[C@@H]1Cc1ccccc1)N1C[C@H](Cc2ccc(O)cc2)N(CC2CCCCC2)C(=O)C1=O`, the entry is “inactive”.
In the case of `CCCC(=O)c1c[nH]c(C(=O)N2CCOCC2)c1`, the compound was classed as inactive.
Under `CCC(=NCCc1ccc(OC)c(OC)c1)C1=C(O)CC(C)(C)CC1=O` stands “inactive”; under `N#Cc1nc(-c2ccccc2Cl)oc1N1CCN(C(=O)c2ccco2)CC1`, “inactive”; under `O=C(NNc1ncnc2c1cnn2-c1ccccc1)c1cccs1`, “inactive”.
Consider `C1=C(CCNc2ncnc3c2cnn3-c2ccccc2)CCCC1`, for which the call was inactive.
Take `COc1cccc(C(=O)N(CN2CCCC2=O)c2cccc(Cl)c2)c1OC`: the call was inactive.
Under `O=C(Nc1ccc(Cl)c(C(F)(F)F)c1)NC1CC2CCCC(C1)N2C1CC1` (stereo unspecified) stands “inactive”.
As to `CCOc1ncccc1C(=O)N(CC)CC(=O)Nc1ccc(NC(C)=O)cc1`, the call was inactive.
With `CCCCN(C)CCn1c(=S)[nH]c2ncccc2c1=O`, the outcome was inactive.
Under `CN(C(=O)COC(=O)c1cccc(S(=O)(=O)N2CCOCC2)c1)C1CCS(=O)(=O)C1` (stereo unspecified) stands “inactive”; under `CC(C)C(C(=O)NC1CCCC1)N(CC1CCCO1)C(=O)CNS(=O)(=O)c1ccccc1` (stereo unspecified), “inactive”; under `CCOc1nc(Nc2ccc(OC)c(Cl)c2)nc(OCC)n1`, “inactive”.
Under `Cc1ccc(C)c(N2CCN(c3ccc4cc(S(=O)(=O)N5CCCCC5)ccc4n3)CC2)c1` stands “inactive”; under `O=C(CCCc1nc2ccccc2s1)NC1CCOC1=O` (stereo unspecified), “inactive”.
As for `Clc1ccccc1-c1ccc2ncnc(NCc3cccnc3)c2c1`, the entry is “inactive”.
Consider `Cc1ccc(S(=O)(=O)Nc2ccnc(-c3cccnc3)n2)cc1`, for which the call was inactive.
As for `CC1CC(OC(=O)C(O)c2ccccc2)CC(C)(C)N1C` (stereo unspecified), the call was inactive.
For the compound `CC1CCN(C(=O)c2ccc(S(=O)(=O)N3CCCC3)cc2)CC1`, the outcome was inactive.
Under `CC1CCN(CC[C@H]2CCCN2S(=O)(=O)c2cccc(O)c2)CC1` stands “inactive”.
Under `COc1ccc(/C=C/C(=O)OCc2cc(=O)n3c(n2)sc2ccccc23)cc1` stands “inactive”; under `CCN1CCN(C(=O)C(NS(=O)(=O)c2ccc3nc(C)sc3c2)C(C)C)CC1` (stereo unspecified), “inactive”; under `O=C(CCNC(=O)c1ccc([N+](=O)[O-])cc1)Nc1cccc(S(=O)(=O)N2CCCCCC2)c1`, “inactive”.
As for `O=C(NCCc1ccccc1)c1ccc2c(c1)OCCCO2`, the entry is “inactive”.
Regarding `O=C(CN1CCN(c2ccc(O)cc2)CC1)Nc1ccc2c(c1)OCCO2`, the result was inactive.
As for `Cc1cc(Cl)c(S(=O)(=O)NC(C(=O)O)C(C)C)cc1OCC(=O)NC1CCCCC1` (stereo unspecified), the entry is “inactive”; as for `C[C@@H]1CN(c2c(F)c(F)c3c(=O)c(C(=O)O)cn(C4CC4)c3c2F)C[C@H](C)N1`, “inactive”.
In the case of `Nc1nc(=O)n(C2CC(O)C(CO)O2)cc1F` (stereo unspecified), the result was inactive.
Turning to `CCNC(=S)NCCN1CCOCC1`, the compound was called inactive.
As for `O=C(Nc1ccc2c(c1)OCCO2)c1ccc(Cl)c(S(=O)(=O)N2CCCCC2)c1`, the entry is “inactive”.
As for `CCCc1cc(=O)[nH]c2nnc(SCC(=O)Nc3ccc4c(c3)OCCO4)n12`, the outcome was inactive.
In the case of `C=CCN(CC=C)S(=O)(=O)c1ccc(NC(=S)NC(=O)C2CC2)cc1`, the outcome was inactive.
As to `COc1ccc(-c2cc(C(=O)Oc3ccc([N+](=O)[O-])cc3)c3ccccc3n2)cc1`, the compound was classed as inactive.
Under `COc1ccc(-c2cc(C)no2)cc1S(=O)(=O)NCCCN1CCCCCC1` stands “inactive”; under `CCOc1ccc2[nH]c(C)c(CN3CCCCC3)c(=O)c2c1`, “inactive”.
As for `Cc1cc(-n2c(C)cc(C(=O)COc3cccnc3[N+](=O)[O-])c2C)no1`, the entry is “inactive”; as for `O=C(N1CCCC1)C12CC3CC(C1)CC(C(=O)N1CCCC1)(C3)C2`, “inactive”; as for `C/C(=N\NC(=O)c1cccc(O)c1)c1cccc(NC(=O)c2ccc(F)cc2)c1`, “inactive”.
For the compound `COc1cc(C(=O)NCCOC(=O)c2cccc(N(C)C)c2)cc(OC)c1OC`, the compound was called inactive.
Regarding `Cc1cc(C)cc(-n2c(C)cc(/C=C3\C(=N)N4N=C(CC(C)C)SC4=NC3=O)c2C)c1`, the compound was classed as inactive.
For `COc1ccc(NS(=O)(=O)c2ccc(NC(=O)Cc3cccs3)cc2)cc1`, the outcome was inactive.
`O=S(=O)(N1CCCCC1)N1CCN(c2ccccc2F)CC1`: the compound was classed as inactive.
Under `CCOC(=O)C(C(=O)Nc1ccc(C)cc1)C1CCCCC1` (stereo unspecified) stands “inactive”.
As for `Cc1ccccc1NC1=NC(=S)N(c2ccccc2)C12CCOC(C)(C)C2` (stereo unspecified), the entry is “inactive”; as for `CC(CN1CCOCC1)(NS(=O)(=O)c1ccccc1)c1ccccc1` (stereo unspecified), “inactive”.
Turning to `CC(C)OC(=O)c1c(NC(=O)c2ccco2)sc2c1CCCC2`, the compound was called inactive.
For `O=C(O)CCC(=O)Nc1sc2c(c1C(=O)Nc1cccc3ccccc13)CCCCC2`, the compound was classed as inactive.
On to `CCOC(=O)CC(=O)Nc1ccccc1C(=O)O`, for which the compound was classed as inactive.
Consider `CCCCNC(=O)CCCn1c(=O)[nH]c2ccc(Br)cc2c1=O`, for which the compound was classed as inactive.
For the compound `O=C1OCc2ccc(NC(=O)C3CC3)cc21`, the call was inactive.
Under `OCCN1CCN(C(=S)Nc2ccc(Oc3ccccc3)cc2)CC1` stands “inactive”.
For the compound `Cc1ccc(CC(=O)NCCS(=O)c2ccc(Cl)cc2)cc1` (stereo unspecified), the result was inactive.
Consider `Cc1ccc(CS(=O)(=O)CCC(=O)NCCCN2CCCC2)cc1`, for which the outcome was inactive.
As for `O=C(CN1C(=O)NC2(CCCCC2)C1=O)NCc1cccs1`, the entry is “inactive”; as for `COCn1c(-c2cccc(Br)c2)nc2ccccc21`, “inactive”; as for `COc1cc(Cl)ccc1OCc1cc(C(=O)NCC(C)(C)N2CCOCC2)no1`, “inactive”.
Under `CSc1ccccc1OCc1cc(C(=O)N(C)Cc2c(C)n[nH]c2C)no1` stands “inactive”; under `NS(=O)(=O)c1ccc(NC(=O)CSc2nnc(-c3ccc(O)cc3)o2)cc1`, “inactive”; under `O=C(CSc1nnc(-c2cccnc2)o1)Nc1ccc(Cl)cc1`, “inactive”.
As for `CC(=O)N1Cc2cc([N+](=O)[O-])ccc2Oc2ccccc21`, the entry is “inactive”.
As for `CC(=O)NC(Cc1cnc[nH]1)C(=O)O` (stereo unspecified), the compound was classed as inactive.
As for `CCCN(C(=O)Cn1c(C(F)(F)F)nc2ccccc21)C1CCS(=O)(=O)C1` (stereo unspecified), the entry is “inactive”.
Regarding `O=C(NCc1ccccc1)c1ccc(F)c(F)c1`, the outcome was inactive.
As for `O=C(NCc1ccccc1)c1ccc(Br)o1`, the entry is “inactive”; as for `Cc1ccc(OCCNC(=O)c2cc(-n3cnnc3)ccc2Cl)cc1C`, “inactive”; as for `C[C@@H]1O[C@@H](Oc2c(-c3ccc(O)c(O)c3)oc3cc(O)cc(O)c3c2=O)[C@H](O)[C@H](O)[C@H]1O`, “inactive”.
Under `COc1ccc(Cl)cc1NC(=S)NCc1cccnc1` stands “inactive”; under `CC(C)N1CCc2c(sc(NC(=O)c3ccc(S(=O)(=O)N4CCc5ccccc54)cc3)c2C(N)=O)C1`, “inactive”; under `CC(NC(=O)c1ccc([N+](=O)[O-])o1)C12CC3CC(CC(C3)C1)C2` (stereo unspecified), “inactive”.
Consider `COc1ccccc1N1CCN(C(=O)c2cc3c(=O)n4ccccc4nc3s2)CC1`, for which the compound was called inactive.
Under `Cc1ccc(NC(=O)CSc2nccn2C)cc1F` stands “inactive”; under `CCCNC(=O)c1cc(C)no1`, “inactive”.
As to `COc1ccc(NC(=O)Cn2ncc(Cl)c(Cl)c2=O)cc1S(=O)(=O)N1CCOCC1`, the compound was classed as inactive.
Under `COc1ccc(S(=O)(=O)N2CCC(C(=O)NCc3cccnc3)CC2)cc1OC` stands “inactive”; under `O=c1[nH]c2ccc(S(=O)(=O)N3CCCCC3)cc2s1`, “inactive”; under `CN(C)C(=S)Nc1ccc2ccccc2c1`, “inactive”.
As to `O=C(Cn1cc(C(F)(F)F)ccc1=O)OCC(=O)c1ccc[nH]1`, the compound was classed as inactive.
Turning to `COc1ccc(/C(C)=N/NC(=O)CNC(=O)c2ccncc2)c(OC)c1`, the outcome was inactive.
Under `Cc1c(Cl)cccc1NC(=O)C1NC(=O)CC1c1ccccc1` (stereo unspecified) stands “inactive”; under `COC(=O)CSc1ccc(C#N)c(SCC(=O)OC)c1`, “inactive”.
